Laboratory results reported in PubChem BioAssay AID1645838 (ICCB-Longwood Screening Facility, Harvard Medical School, 2021).
Several values for one entry are separate records, joined by “and”; a condition that tells them apart may be missing. Equal values may be shown once. The campaign covered roughly 2,000 compounds. About 100 (5%) were called active. Cut-off read from the data, not from the text of the source: active = z-score above about 2; inactive = the rest. This excerpt belongs to a sample that is enriched for actives. A structure can be active in one record and inactive in another.

Assay: supercomplex reporter luminescence per Hoechst cell count – Hoechst nuclei count (AID 1645838);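 note: control cybrid cells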;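 for z-score: higher means more mitochondrial supercomplex formation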
Conditions: Cells, luminescence/Hoechst cell count ratio; for z-score: stronger effect = higher value; for cell count: measured here: cell number, Hoechst nuclei count
[1] = library stock concentration (final well concentration not given) 46 uM
[2] = library stock concentration (final well concentration not given) 278 uM
[3] = library stock concentration (final well concentration not given) 1.67 mM
[4] = library stock concentration (final well concentration not given) 10 mM
[5] = library stock concentration (final well concentration not given) 80 uM
[6] = library stock concentration (final well concentration not given) 400 uM
[7] = library stock concentration (final well concentration not given) 2 mM

With `CC(C)CCOc1ccc(N)cc1` the z-score was -0.619 (inactive) and the cell count was 5370.
For `N=C(N)c1ccc2cc(OC(=O)c3ccc(N=C(N)N)cc3)ccc2c1`, the z-score [1] was 0.0192 (inactive), the z-score [2] was 0.31 (inactive) and the z-score [3] was -0.356 (inactive). The z-score [4] was -0.0213 (inactive), the cell count [1] was 6960 and the cell count [2] was 6430. It also gave a cell count [3] of 7070 and a cell count [4] of 6560.
With `Cc1cnc(Nc2ccc(F)cc2Cl)nc1-c1c[nH]c(C(=O)NC(CO)c2cccc(Cl)c2)c1` (stereo not drawn) the outcome (library stock 10 mM) was “inactive; censored for cell count”, the z-score [1] was -0.208 (inactive) and the z-score [2] was -0.12 (inactive). For the same molecule, the z-score [3] was 2.01 (active), the cell count [1] was 6210 and the cell count [2] was 6120. For the same molecule, the cell count [3] was 3060.
With `O=C(O)c1ccc(Nc2ncc3c(n2)-c2ccc(Cl)cc2C(c2c(F)cccc2F)=NC3)cc1` the outcome (library stock 10 mM) was “inactive; censored for cell count”, the z-score [5] was -0.747 (inactive) and the z-score [6] was -0.464 (inactive). For the same molecule, the z-score [7] was -0.071 (inactive), the cell count [5] was 4990 and the cell count [6] was 4350. For the same molecule, the cell count [7] was 3530.
For `COc1cc(Nc2ncc3c(n2)-c2ccc(Cl)cc2C(c2c(F)cccc2OC)=NC3)ccc1C(=O)O`, the outcome (library stock 1.67 mM) was “inactive; censored for cell count”, the outcome (library stock 10 mM) was “inactive; censored for cell count” and the z-score [1] was -0.133 (inactive). For the same molecule, the z-score [2] was 1.85 (inactive), the cell count [1] was 5510 and the cell count [2] was 2620.
For `CC(Cc1cc2c(c(C(N)=O)c1)N(CCCO)CC2)NCCOc1ccccc1OCC(F)(F)F` (stereo not drawn), the z-score [5] was -1.47 (inactive), the z-score [6] was -1.87 (inactive) and the z-score [7] was -2.9 (inactive). The z-score [4] was -3.02 (inactive), the cell count [5] was 5980 and the cell count [6] was 5330. The cell count [7] was 5440 and the cell count [4] was 5520.
For `COc1ccc(Br)c(-c2nc3ccccc3c(=O)o2)c1`, the outcome (library stock 10 mM) was “inactive; censored for cell count”, the z-score [5] was -0.298 (inactive) and the z-score [6] was -0.159 (inactive). For the same molecule, the z-score [7] was -0.345 (inactive), the cell count [5] was 5250 and the cell count [6] was 5070. For the same molecule, the cell count [7] was 5030.
With `O=c1[nH]oc2cc(Cl)ccc12` the z-score [1] was -0.28 (inactive), the z-score [2] was 0.381 (inactive) and the z-score [3] was -0.301 (inactive). The z-score [4] was 0.402 (inactive), the cell count [1] was 6680 and the cell count [2] was 6710. For the same molecule, the cell count [3] was 6630 and the cell count [4] was 6300.
With `O=P(O)(O)OC1C(O)C(OP(=O)(O)O)C(O)C(OP(=O)(O)O)C1O` (stereo not drawn) the z-score was -0.332 (inactive) and the cell count was 5290.
With `CC(C)CC(NC(=O)NC(CCC(=O)O)C(=O)O)C(=O)O` (stereo not drawn) the z-score [1] was -0.295 (inactive), the z-score [2] was 0.0106 (inactive) and the z-score [3] was 0.469 (inactive). For the same molecule, the z-score [4] was 0.233 (inactive), the cell count [1] was 6480 and the cell count [2] was 6530. For the same molecule, the cell count [3] was 6460 and the cell count [4] was 6410.
For `COc1cc(=C2C=c3ccccc3=N2)[nH]c1=Cc1[nH]c(C)cc1C`, the z-score [5] was 0.065 (inactive), the z-score [6] was 2.07 (active) and the z-score [7] was 3.14 (active). For the same molecule, the z-score [4] was 1.08 (inactive), the cell count [5] was 5750 and the cell count [6] was 1640. It also gave a cell count [7] of 1600 and a cell count [4] of 1560.
For `Cc1cc(C)c(/C=C2\C(=O)Nc3ccccc32)[nH]1`, the z-score was -0.647 (inactive) and the cell count was 5700.
For `CCCC(NC(C)C(=O)N1C(C(=O)O)C[C@H]2CCCC[C@@H]21)C(=O)OCC` (stereo partly drawn), the z-score [5] was -0.394 (inactive), the z-score [6] was 0.104 (inactive) and the z-score [7] was -0.276 (inactive). The z-score [4] was -0.453 (inactive), the cell count [5] was 5070 and the cell count [6] was 4880. It also gave a cell count [7] of 5080 and a cell count [4] of 5340.
In the case of `CCCCCCCCC#CCC#CCC#CCCCC(=O)O`, the z-score is reported as 0.153 (inactive) and the cell count is reported as 5310.
For `CCCCC1C(=O)CC[C@H]2[C@@H]1CC(=O)[C@@H]2CCCCCCC(=O)O` (stereo partly drawn), the z-score was -0.162 (inactive) and the cell count was 5440.
With `CC/C=C\C/C=C\C/C=C\CCCCCCCC(=O)OCC` the z-score was -0.911 (inactive) and the cell count was 5260.
In the case of `NC(=O)Nc1sc(-c2ccc(F)cc2)cc1C(N)=O`, the outcome (library stock 10 mM) is reported as “inactive; censored for cell count”, the z-score [1] is reported as -0.164 (inactive) and the z-score [2] is reported as 0.156 (inactive). For the same molecule, the z-score [3] was 1.6 (inactive), the cell count [1] was 6530 and the cell count [2] was 6190. For the same molecule, the cell count [3] was 4790.
With `NC(=O)Nc1cc(-c2cccc(F)c2)sc1C(=O)NC1CCCNC1` (stereo not drawn) the outcome (library stock 400 µM) was “inactive; censored for cell count”, the outcome (library stock 2 mM) was “inactive; censored for cell count” and the outcome (library stock 10 mM) was “inactive; censored for cell count”. For the same molecule, the z-score [5] was 0.798 (inactive) and 2.01 (active), the z-score [6] was 2.61 (active) and the cell count [5] was 3580 and 3980. It also gave a cell count [6] of 1750.
With `O=C(NC1CCN(CC(F)(F)F)CC1)c1ccc(-c2cccc(F)c2)nc1` the z-score [1] was -0.25 (inactive), the z-score [2] was 0.0438 (inactive) and the z-score [3] was -0.291 (inactive). For the same molecule, the z-score [4] was -0.236 (inactive), the cell count [1] was 6960 and the cell count [2] was 6520. The cell count [3] was 7210 and the cell count [4] was 7340.
With `Cc1ccc(NC(=O)c2ccc(CN3CCN(C)CC3)cc2)cc1Nc1nccc(-c2cccnc2)n1` the z-score [5] was -0.201 (inactive), the z-score [6] was -0.672 (inactive) and the z-score [7] was -0.269 (inactive). For the same molecule, the z-score [4] was -0.486 (inactive), the cell count [5] was 4460 and the cell count [6] was 4540. For the same molecule, the cell count [7] was 4320 and the cell count [4] was 4680.
With `Cc1cn(-c2cc(NC(=O)c3ccc(C)c(Nc4nccc(-c5cccnc5)n4)c3)cc(C(F)(F)F)c2)cn1` the z-score [5] was -0.15 (inactive), the z-score [6] was -0.0425 (inactive) and the z-score [7] was 0.192 (inactive). For the same molecule, the z-score [4] was 1.64 (inactive), the cell count [5] was 5660 and the cell count [6] was 5720. For the same molecule, the cell count [7] was 5660 and the cell count [4] was 3260.
For `Cc1ccc(NC(=O)c2ccc(CN3CCC(N(C)C)C3)c(C(F)(F)F)c2)cc1Nc1nccc(-c2cncnc2)n1` (stereo not drawn), the z-score [5] was 0.0204 (inactive), the z-score [6] was 0.323 (inactive) and the z-score [7] was 1.69 (inactive). For the same molecule, the z-score [4] was 4.49 (active), the cell count [5] was 5990 and the cell count [6] was 5640. The cell count [7] was 4410 and the cell count [4] was 2490.
